Measurements: PubChem BioAssay
Values without a mark were called inactive. For some assays here: Measured potencies and affinities stand elsewhere. Calls of active or inactive are those of the source. Unless noted, the rule behind the calls is not given here.

Legend:
[1] = antimalarial activity against Dd2 strain (AID 2302;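 active = growth inhibition above 50% at the single 2 µM test dose, taken to imply half-maximal potency below 2 µM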;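 note: 0% = DMSO untreated growth and 100% = chloroquine plus artemisinin killed control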); conditions: P. falciparum Dd2 in RBCs, LDH growth readout, 72 h; at 2 µM; stronger effect = higher value
[2] = human hepatoma cell viability loss – ATP luminescence, cytotoxicity control for P. falciparum antimalarial project, primary screen (AID 2303;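 active = inhibition above 50%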;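 note: 0% = DMSO wells and 100% = digitonin-killed cells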); conditions: HepG2 viability, 24-48 h, at 10 µM, stronger effect = higher value
[3] = target: L-lactate dehydrogenase (Plasmodium falciparum (isolate CDC / Honduras)) (UniProt Q27743); assay: PfLDH activity inhibition – cell lysate, 3D7 strain, counter-screen for P. falciparum growth inhibition project (AID 2304);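 note: 0% = vehicle and 100% = reference inhibitor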; conditions: P. falciparum 3D7 crude extract, LDH APAD/NBT absorbance; at 2 µM; stronger effect = higher value
L-lactate dehydrogenase (Plasmodium falciparum (isolate CDC / Honduras)), sequence (Q27743 whole entry, looked up): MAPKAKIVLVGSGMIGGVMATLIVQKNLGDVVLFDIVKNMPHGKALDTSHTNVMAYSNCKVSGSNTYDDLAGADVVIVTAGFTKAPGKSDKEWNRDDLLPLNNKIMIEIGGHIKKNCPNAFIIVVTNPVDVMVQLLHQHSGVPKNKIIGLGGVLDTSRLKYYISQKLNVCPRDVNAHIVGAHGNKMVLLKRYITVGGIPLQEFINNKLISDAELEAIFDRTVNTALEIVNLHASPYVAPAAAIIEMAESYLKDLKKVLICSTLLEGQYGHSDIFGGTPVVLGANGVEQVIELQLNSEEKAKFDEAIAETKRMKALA

[4] = inhibition of 3D7 malaria parasite growth – strain 3D7 (AID 2306);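 note: 0% = DMSO wells and 100% = chloroquine plus artemisinin control wells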; conditions: P. falciparum 3D7 erythrocytic growth, LDH absorbance, 72 h; at 2 µM; stronger effect = higher value
[5] = target: Calcium-dependent protein kinase 1 (Plasmodium falciparum (isolate 3D7)) (UniProt P62344); assay: PfCDPK1 kinase inhibitors, biochemical, TCAMS library (AID 1159585; cut-off not given, nearly all actives have IC50 up to about 0.98 µM;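 note: inhibitors leave more ATP so luminescence rises with inhibition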); conditions: recombinant PfCDPK1, Kinase-Glo ATP depletion luminescence
Calcium-dependent protein kinase 1 (Plasmodium falciparum (isolate 3D7)), sequence (P62344 whole entry, looked up): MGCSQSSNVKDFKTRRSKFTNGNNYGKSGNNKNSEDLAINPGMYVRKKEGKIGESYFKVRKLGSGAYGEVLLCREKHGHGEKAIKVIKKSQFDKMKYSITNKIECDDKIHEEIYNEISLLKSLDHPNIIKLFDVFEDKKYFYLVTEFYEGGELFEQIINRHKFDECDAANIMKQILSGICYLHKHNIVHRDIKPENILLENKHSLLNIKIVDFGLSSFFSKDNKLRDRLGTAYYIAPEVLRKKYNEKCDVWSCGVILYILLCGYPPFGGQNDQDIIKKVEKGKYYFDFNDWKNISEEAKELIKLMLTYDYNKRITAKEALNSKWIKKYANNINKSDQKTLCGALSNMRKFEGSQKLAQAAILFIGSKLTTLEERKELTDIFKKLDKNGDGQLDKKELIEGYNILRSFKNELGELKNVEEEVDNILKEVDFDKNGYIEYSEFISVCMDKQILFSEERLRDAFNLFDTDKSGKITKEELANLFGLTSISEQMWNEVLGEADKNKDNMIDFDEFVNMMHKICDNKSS

[6] = target: Plasmodium falciparum protein kinase 6 (PK6, PF3D7_1337100) (UniProt Q8IDW1); assay: PfPK6 kinase inhibitors, biochemical, TCAMS library (AID 1159586); conditions: recombinant PfPK6, Kinase-Glo ATP depletion luminescence
Plasmodium falciparum protein kinase 6 (PK6, PF3D7_1337100), sequence (Q8IDW1 1-305): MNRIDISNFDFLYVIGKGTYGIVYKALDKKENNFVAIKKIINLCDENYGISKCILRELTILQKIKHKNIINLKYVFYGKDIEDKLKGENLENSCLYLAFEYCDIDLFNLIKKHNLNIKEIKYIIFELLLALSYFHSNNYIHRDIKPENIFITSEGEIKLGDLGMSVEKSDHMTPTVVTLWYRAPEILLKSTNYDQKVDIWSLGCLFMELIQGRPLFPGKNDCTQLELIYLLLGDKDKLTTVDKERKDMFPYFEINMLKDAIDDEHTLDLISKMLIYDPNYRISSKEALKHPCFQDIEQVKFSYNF

[7] = target: Protein kinase 7 (PK7), Plasmodium falciparum 3D7 (PF3D7_0213400) (UniProt Q7YTF7); assay: inhibition of Plasmodium PK7 catalytic activity – biochemical, TCAMS antimalarial set, Kinase-Glo luminescence (AID 1159587); conditions: recombinant PfPK7, Kinase-Glo ATP depletion luminescence
Protein kinase 7 (PK7), Plasmodium falciparum 3D7 (PF3D7_0213400), sequence (Q7YTF7 1-343): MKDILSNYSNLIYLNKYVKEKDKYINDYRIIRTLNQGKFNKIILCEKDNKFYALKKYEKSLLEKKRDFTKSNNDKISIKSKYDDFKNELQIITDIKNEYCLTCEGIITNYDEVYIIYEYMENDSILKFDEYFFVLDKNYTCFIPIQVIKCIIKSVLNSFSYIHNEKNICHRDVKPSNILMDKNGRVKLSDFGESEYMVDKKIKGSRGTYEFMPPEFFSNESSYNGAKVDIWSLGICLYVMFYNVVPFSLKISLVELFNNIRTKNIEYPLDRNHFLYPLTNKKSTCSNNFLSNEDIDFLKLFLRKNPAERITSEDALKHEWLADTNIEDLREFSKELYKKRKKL

[8] = target: Calcium-dependent protein kinase 4 (Plasmodium falciparum (isolate 3D7)) (UniProt Q8IBS5); assay: PfCDPK4 kinase inhibitors, biochemical, TCAMS library (AID 1159588; cut-off not given, nearly all actives have IC50 up to about 0.91 µM); conditions: recombinant PfCDPK4, Kinase-Glo ATP depletion luminescence
Calcium-dependent protein kinase 4 (Plasmodium falciparum (isolate 3D7)), sequence (Q8IBS5 whole entry, looked up): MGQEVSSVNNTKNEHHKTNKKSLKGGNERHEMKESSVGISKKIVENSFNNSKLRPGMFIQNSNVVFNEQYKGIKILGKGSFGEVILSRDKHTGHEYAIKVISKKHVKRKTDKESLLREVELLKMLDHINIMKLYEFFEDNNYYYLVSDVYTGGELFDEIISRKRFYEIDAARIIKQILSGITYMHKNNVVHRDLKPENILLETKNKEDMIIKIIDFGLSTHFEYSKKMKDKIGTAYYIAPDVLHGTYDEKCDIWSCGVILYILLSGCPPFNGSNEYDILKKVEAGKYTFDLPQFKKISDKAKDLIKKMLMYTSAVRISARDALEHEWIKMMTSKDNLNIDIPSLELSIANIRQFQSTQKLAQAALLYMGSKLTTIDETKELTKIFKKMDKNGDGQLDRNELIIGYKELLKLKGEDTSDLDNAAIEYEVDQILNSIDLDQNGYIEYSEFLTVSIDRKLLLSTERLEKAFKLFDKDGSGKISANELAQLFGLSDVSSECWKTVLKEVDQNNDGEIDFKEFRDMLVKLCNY

SMILES	growth inhibition [1]	inhibition [2]	inhibition [3] [%]	growth inhibition [4]	outcome [5]	outcome [6]	outcome [7]	outcome [8]
O=c1cc(NCCCNCc2cc(Br)cs2)[nH]c2ccccc12	5%	11%	-2	85% (active)	inactive	inactive	inactive	inactive
CCOc1cc(CC)ccc1C1CCN(CCN2CCC(NC(=O)c3ccc(-c4ccc(C#N)cc4)cc3)CC2)CC1	71% (active)	32%	6	100% (active)	inactive	inactive	inactive	inactive
CC(=O)Nc1nc(N)c2c(ccc3c2ccn3CC(C)C)n1	78% (active)	66% (active)	-3	94% (active)	inactive	inactive	inactive	inactive
Fc1ccc2nc(-c3ccc(-c4cccc(CN5CCN(CCN6CCOCC6)CC5)c4)cc3)[nH]c2c1	100% (active)	35%	4	101% (active)	inactive	inactive	inactive	inactive
Cc1cc(Nc2nc(NCc3cccnc3)nc3ccccc23)n[nH]1	33%	11%	1	101% (active)	inactive	inactive	inactive	inactive
COc1ccc(NC(=O)CCNc2cc(C)nc(NCc3cccc(C)c3)n2)cc1	25%	14%	1	100% (active)	inactive	inactive	inactive	inactive
CC1CN(c2ccc(C(=O)NCC3CC3)cc2NC(=O)OCc2ccccc2)CC(C)O1 (configuration not stated)	76% (active)	-5%	-2	91% (active)	inactive	inactive	inactive	inactive
COc1nc(NCC(C)C)nc(Oc2ccc(=O)n(Cc3ccccc3)n2)n1	93% (active)	1%	5	97% (active)	inactive	inactive	inactive	inactive
COc1ccc(NC(=O)/C=C/c2ccccc2Cl)cc1OCCN1CCC(N2CCN(C)CC2)CC1	49%	19%	5	102% (active)	inactive	inactive	inactive	inactive
COc1ccc2c(c1)Sc1ccccc1C(N1CCN(CCO)CC1)C2 (configuration not stated)	4%	11%	-3	95% (active)	inactive	inactive	inactive	inactive
CC1(C)N=C(N)N=C(N)N1OCCOc1cccc(C(F)(F)F)c1	97% (active)	67% (active)	-2	93% (active)	inactive	inactive	inactive	inactive
Fc1ccc(-c2cc(NCCCn3ccnc3)nc(-c3cccnc3)n2)cc1	70% (active)	11%	0	99% (active)	inactive	inactive	inactive	inactive
CN(CCO)Cc1cccc(-c2ccc(NC(=O)c3cccc(C#N)c3)cc2)c1	57% (active)	23%	9	97% (active)	inactive	inactive	inactive	inactive
COc1ccc(-c2cc(-c3nc4ccc(CN)cc4[nH]3)c(=O)n(C)c2)cc1OC	56% (active)	-12%	4	85% (active)	inactive	inactive	inactive	inactive
Cc1cc(C(F)(F)F)n2nc(C(=O)N(Cc3cncn3Cc3cccc(F)c3)CC3CC3)cc2n1	92% (active)	-2%	3	101% (active)	inactive	inactive	inactive	inactive
O=C(/C=C/c1cccc(C(F)(F)F)c1)NCCCCCN1CCN(C(=O)Nc2ccc(Cl)c(Cl)c2)CC1	-1%	29%	4	89% (active)	inactive	inactive	inactive	inactive
COc1ccc2nccc(NN=Cc3cccc([N+](=O)[O-])c3)c2c1	98% (active)	4%	-8	100% (active)	inactive	inactive	inactive	inactive
O=C(Nc1ccc(NC2=NCCN2)cc1)c1ccc(C(=O)Nc2ccc(NC3=NCCN3)cc2)cc1	86% (active)	15%	-8	91% (active)	inactive	inactive	inactive	inactive
Cc1c(Cl)cccc1S(=O)(=O)Nc1ccc(CCN2CCC(N)CC2)cc1	4%	23%	0	90% (active)	inactive	inactive	inactive	inactive
